Source: PubChem
CD11b adhes enh: CD11b/CD18-fibrinogen binding enhancement; AID 1499; K562 CD11b/CD18 adhesion to fibrinogen, ATPlite luminescence; activation, % at 10 µM; 0.07% of 93,000 active;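 active = 10 µM primary screen giving 50% or more activity, confirmed by 40% or more on retest at that dose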
CYP2C19 act: activators of human cytochrome P450 2C19. activation factor at 5 µM. recombinant CYP2C19, luciferin-H EGE luminescence; stronger effect = higher value; 0 = fully inhibited enzyme, 1 = untreated enzyme. P33261. 96,000 tested, under 10 active;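 active = activation factor of at least 2 at 5 µM in the primary screen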;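 note: 0 = wells with 2.5 mM tranylcypromine and 1 = vehicle-only wells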
CYP2C9 inhib: inhibitors of human CYP2C9. inhibition, % at 5 µM. AID 777. CYP2C9 Supersomes, luciferin-H conversion, luminescence. 20% of 96,000 active;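 active = blocking of liver enzyme CYP2C9 beyond about 50% at 5 µM, limit read from the data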
Target sequence (P11712 whole entry, looked up): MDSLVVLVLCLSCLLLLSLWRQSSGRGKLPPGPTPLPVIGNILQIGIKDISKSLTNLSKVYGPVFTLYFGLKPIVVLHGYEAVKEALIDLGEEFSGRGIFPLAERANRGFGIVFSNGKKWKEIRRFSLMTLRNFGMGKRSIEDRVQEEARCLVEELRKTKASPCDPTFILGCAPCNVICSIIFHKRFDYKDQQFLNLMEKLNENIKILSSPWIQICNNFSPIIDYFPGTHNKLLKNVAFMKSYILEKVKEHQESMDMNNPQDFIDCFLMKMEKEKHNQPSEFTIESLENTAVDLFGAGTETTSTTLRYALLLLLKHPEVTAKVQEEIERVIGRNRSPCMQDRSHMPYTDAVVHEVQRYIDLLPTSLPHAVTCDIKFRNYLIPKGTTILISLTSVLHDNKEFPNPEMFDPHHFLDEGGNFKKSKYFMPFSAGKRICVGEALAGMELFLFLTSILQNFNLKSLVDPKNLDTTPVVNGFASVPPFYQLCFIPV
CD11b adhes inh: CD11b/CD18-fibrinogen binding inhibition; P05107+P11215; K562 CD11b/CD18 adhesion to fibrinogen, ATPlite luminescence; Mn2+ added to activate the integrin; inhibition, % at 10 µM; 0.54% of 93,000 active; AID 1497;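 active = primary inhibition of 50% or more at 10 µM, then 40% or more on retest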
CYP2C9 act: CYP2C9 (human) activation | 1.4% of 96,000 active | recombinant CYP2C9, luciferin-H conversion, luminescence; stronger effect = higher value; factor 1 = untreated enzyme, 0 = blocked | AID 1024 | activation factor at 5 µM;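 active = activation factor of 2 or more for CYP2C9 at a 5 µM dose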;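 note: 0 = sulfaphenazole-blocked wells and 1 = vehicle-only wells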
CYP2C19 inh: human CYP2C19 inhibition; CYP2C19 Supersomes, luciferin-H EGE luminescence, 30 min; AID 778; 21% of 96,000 active; P33261; inhibition, % at 5 µM;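 active = CYP2C19 inhibition above a set limit at 5 µM in the primary screen, cut at about 50% in these data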;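 note: plate controls were negative control wells for no effect and 2.5 mM tranylcypromine positive control for full effect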
The depositor's hits bear a star; / = no result shown. Shown are actives, neighbours in structure and some others; about 28% of the full set was active somewhere.

SMILES | CD11b adhes enh | CYP2C19 act | CYP2C9 inhib | CD11b adhes inh | CYP2C9 act | CYP2C19 inh
Cc1cc(C)c(NC(=O)C2c3ccccc3Oc3ccccc32)c(C)c1 | 8 | / | / | 14 | / | /
CC1=C(C(=O)OCCOC(C)C)C(c2cc3c(cc2Br)OCO3)CC(=O)N1 (configuration not stated) | -1 | 0.2 | 65* | -4 | 0.3 | 80*
COc1ccc(-c2csc(N(CCc3ccc(OC)c(OC)c3)C(=O)COc3ccccc3)n2)cc1 | 50 | 0.6 | 68* | -48 | 0.3 | 38
CCOc1cccc(C(=O)Nc2ccccc2OC(F)F)c1 | -2 | 0.4 | 33 | 0 | 0.7 | 56*
CSCCC(CO)NC(=O)OCc1ccccc1 (configuration not stated) | 5 | 0.6 | 1 | -22 | 1 | 44
Cc1cc2ccccc2c(=O)n1CC(=O)NCC(=O)N(C)C1CCCCC1 | -2 | 0.9 | -7 | 1 | 1.1 | 7
CCC(C)NC(=O)Cn1cc2c(n1)CCC(C)C2 (configuration not stated) | -7 | 0.9 | 4 | -4 | 1 | 15
CCOC(=O)c1c(NC(=O)CSc2nnnn2-c2ccc(OC)cc2)sc(C)c1C | -6 | 0.8 | 32 | 63* | 0.7 | 24
O=C(NCCOc1ccccc1)c1ncn[nH]1 | 0 | 1 | -10 | -6 | 1.1 | -4
O=C(C1CCN(S(=O)(=O)N2CCOCC2)CC1)N1CCN(c2ccccc2)CC1 | -3 | 1.1 | -14 | 2 | 1.1 | -10
COc1cccc(NC(=O)c2ccc(-n3cccn3)nc2)c1 | / | 0.8 | 22 | / | 0.8 | 18
COc1ccc(CNc2cc([N+](=O)[O-])ccc2OC)cc1 | / | 0.5 | 75* | / | 0.3 | 52*
C=CCNC(=O)c1onc(CSc2ccc(F)cc2)c1C(=O)NCCOC | -6 | 0 | 22 | 60* | 0.8 | 98*
Cc1c(Br)cc(C(=O)N2CCN(CCO)CC2)c(C)c1C | -4 | 0.8 | 17 | -2 | 0.8 | 20
CC1Cc2nc(SCC(=O)NCc3ccccc3)n(Cc3ccccc3)c(=O)c2S1 (configuration not stated) | -3 | 1 | 47 | 18 | 0.5 | 2
CCC(C)(C)NC(=O)C(c1ccco1)N(C(=O)c1csnn1)c1cccc(F)c1 (configuration not stated) | -4 | 0.9 | -10 | 2 | 1.1 | 13
O=C(NC1CCCCCC1)C1CCCN(S(=O)(=O)c2cnc[nH]2)C1 (configuration not stated) | -3 | 0.2 | 45 | 1 | 0.5 | 83*
CC1=C(C(=O)OC(C)C)C(C)C(C(=O)OC(C)C)=C(C)N1 | 4 | 0 | 92* | 9 | 0.1 | 100*
O=C(CSc1nc(-c2ccccc2)c(-c2ccccc2)o1)Nc1nncs1 | -2 | 1.1 | 44 | 2 | 0.6 | -14
Cc1csc(SCC(=O)c2ccc(S(=O)(=O)N3CCOCC3)cc2)n1 | 1 | 0.5 | 40 | 0 | 0.6 | 48
O=C(CSc1ncccn1)n1c2c(c3ccccc31)CCCC2 | 0 | 1 | -112 | 10 | 2.1* | -3
Cc1cc(NC(=O)c2c(-c3ccccc3Cl)noc2C)no1 | 0 | 0.8 | 31 | -3 | 0.7 | 15
COC(=O)c1ccccc1NC(=S)NC(NC(=O)c1ccccc1[N+](=O)[O-])C(Cl)(Cl)Cl (configuration not stated) | / | 0.1 | 97* | / | 0 | 94*
CCC1(CC)NC(=S)N(Nc2ccccc2)C1=O | 0 | 0.7 | -3 | 6 | 1 | 30
CCOc1cc(C2NC(=O)NC(C)=C2C(C)=O)cc(Cl)c1OCC(=O)O (configuration not stated) | -2 | 1 | 13 | -22 | 0.9 | -1
COc1cccc(CN(C)CC(=O)NCc2ccccc2Cl)c1 | 3 | / | / | 7 | / | /
Cc1ccc(S(=O)(=O)N2CCC(C(=O)Nc3nnc(C4CCCC4)s3)CC2)cc1 | 1 | 1 | 3 | 15 | 1 | 5
O=c1oc(/C=C/c2ccco2)nc2sc3c(c12)CCC3 | / | 1 | 3 | / | 1 | -1
Cc1cc(NC(=O)C2CC(c3ccc(F)cc3)=NO2)n(-c2ccccc2)n1 (configuration not stated) | 0 | 0.3 | 29 | -5 | 0.7 | 68*
CCCCNC(=O)CS(=O)Cc1nc(-c2ccc(C)cc2)oc1C (configuration not stated) | -2 | 1.1 | 15 | -11 | 0.8 | -7
